Data on nine compounds can be found in PubChem BioAssay.

Calls of active or inactive are those of the source.

The nature of test [1]: optical density shifts of acrAB sulA E. coli – strain DRC41, OD650, 48 h, E. coli filamentation inducer project, primary screen (AID 1152).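 Note: E. coli MC1000 strain DRC41 lacking acrAB efflux pump and sulA.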 The conditions noted are these: higher = more signal, called active from +8 up or from −8 down.
Test [2] in a line: probe aLefty1 binding on compound microarray – biochemical, small-molecule microarray, 635/667 nm fluorescence, primary screen (AID 1153).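 Note: score merges spot fluorescence with signal-to-noise ratio from the scanned slide images.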 Particulars: higher = more signal.
A short description of test [3]: plasmodial surface anion channel blockers, osmotic lysis – cell-based, P. falciparum Indochina, OD700, 1 h, primary screen (AID 1154). Particulars: P. falciparum Indochina infected RBC osmotic lysis, higher = more signal, called active from +8 up or from −8 down.
A short description of test [4]: plasmodial surface anion channel blockers, osmotic lysis – cell-based, P. falciparum Indochina, OD700, 2 h, primary screen (AID 1155).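 Note: lysis reports solute entry through the parasite surface anion channel PSAC.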 The conditions noted are these: P. falciparum Indochina infected erythrocytes, higher = more signal, called active from +8 up or from −8 down.
A short description of test [5]: changes in parasitized red cell lysis, either direction – P. falciparum Indochina, OD700, 3 h, PSAC antagonist project, primary screen (AID 1156). Particulars: P. falciparum-infected erythrocytes, osmotic lysis, higher = more signal, called active from +8 up or from −8 down.
A short description of test [6]: plasmodial surface anion channel blockers, osmotic lysis – cell-based, P. falciparum Indochina, OD700, 18 h, primary screen (AID 1157). The conditions noted are these: P. falciparum Indochina infected erythrocytes, osmotic lysis OD700, 18 h; higher = more signal, called active from +8 up or from −8 down.
Test [7] in a line: S6 kinase pathway phospho-S6 level changes – cell-based, A549, cytoblot, luminescence, serum-stimulated, primary screen (AID 1158).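 Note: serum-stimulated A549 lung adenocarcinoma cells; signal is phosphorylated S6 detected by cytoblot immunostaining with HRP secondary.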 The conditions noted are these: 5 h, higher = more signal.
In test [8] the target is NADPH oxidase 2 (Homo sapiens) (UniProt P04839). The test is described as follows: compounds shifting NOX2 Amplex Red fluorescence – cell-based, HEK293-NOX2, PMA-stimulated, NOX inhibitor project, primary screen (AID 1159). Note: test concentration not given here. Particulars: 45 min, higher = more signal, called active from +8 up or from −8 down.
NADPH oxidase 2 (Homo sapiens), sequence (P04839 whole entry, looked up): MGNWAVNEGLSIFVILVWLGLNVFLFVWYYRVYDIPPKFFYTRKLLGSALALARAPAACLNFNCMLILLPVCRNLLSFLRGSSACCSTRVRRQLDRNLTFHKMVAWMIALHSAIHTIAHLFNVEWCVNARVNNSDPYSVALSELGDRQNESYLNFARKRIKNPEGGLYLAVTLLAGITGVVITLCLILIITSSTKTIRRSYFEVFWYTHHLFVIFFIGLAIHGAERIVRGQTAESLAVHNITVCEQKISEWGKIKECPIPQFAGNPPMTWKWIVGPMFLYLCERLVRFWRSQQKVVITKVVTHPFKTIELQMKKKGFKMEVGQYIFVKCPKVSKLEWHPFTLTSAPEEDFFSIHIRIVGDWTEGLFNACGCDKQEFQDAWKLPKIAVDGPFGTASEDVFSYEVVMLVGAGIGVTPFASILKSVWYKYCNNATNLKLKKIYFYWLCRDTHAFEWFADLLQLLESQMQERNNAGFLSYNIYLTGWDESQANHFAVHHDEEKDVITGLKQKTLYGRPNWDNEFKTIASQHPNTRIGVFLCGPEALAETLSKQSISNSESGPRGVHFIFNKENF
Test [9] concerns the target NADPH oxidase 4 (Homo sapiens) (UniProt Q9NPH5). The test is described as follows: compounds shifting NOX4 Amplex Red fluorescence – cell-based, HEK293-NOX4, tetracycline-induced, NOX inhibitor project, primary screen (AID 1160). The conditions noted are these: HEK293-NOX4, Amplex Red H2O2 fluorescence, 45 min; higher = more signal, called active from +8 up or from −8 down.

In test [10] the target is NADPH oxidase 5 (Homo sapiens) (UniProt Q96PH1). Briefly: compounds shifting NOX5 Amplex Red fluorescence – cell-based, HEK293-NOX5, NOX inhibitor project, primary screen (AID 1161). The conditions noted are these: HEK293-NOX5, ionomycin, 45 min, higher = more signal.
NADPH oxidase 5 (Homo sapiens), sequence (Q96PH1 whole entry, looked up): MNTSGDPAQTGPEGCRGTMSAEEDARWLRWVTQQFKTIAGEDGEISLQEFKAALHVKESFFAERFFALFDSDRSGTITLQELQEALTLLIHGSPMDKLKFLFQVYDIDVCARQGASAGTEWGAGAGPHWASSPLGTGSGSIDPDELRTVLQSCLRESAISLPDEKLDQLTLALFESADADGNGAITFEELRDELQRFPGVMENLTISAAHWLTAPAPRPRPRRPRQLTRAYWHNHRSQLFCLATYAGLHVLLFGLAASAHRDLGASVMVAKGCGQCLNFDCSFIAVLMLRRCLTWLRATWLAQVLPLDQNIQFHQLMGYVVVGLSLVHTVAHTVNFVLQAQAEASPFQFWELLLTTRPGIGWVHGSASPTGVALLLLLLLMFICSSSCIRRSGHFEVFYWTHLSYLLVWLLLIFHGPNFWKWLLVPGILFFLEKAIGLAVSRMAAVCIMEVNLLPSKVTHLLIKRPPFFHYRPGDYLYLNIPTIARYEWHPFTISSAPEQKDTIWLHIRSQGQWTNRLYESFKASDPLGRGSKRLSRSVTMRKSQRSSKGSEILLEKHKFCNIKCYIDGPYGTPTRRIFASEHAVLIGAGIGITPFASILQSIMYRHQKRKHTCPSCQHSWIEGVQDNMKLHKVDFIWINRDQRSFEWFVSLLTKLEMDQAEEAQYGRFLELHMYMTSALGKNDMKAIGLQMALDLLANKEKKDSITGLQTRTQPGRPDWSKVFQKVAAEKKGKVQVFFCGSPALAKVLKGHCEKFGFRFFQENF
Test [11] in a line: compound effects on lung adenocarcinoma cell viability – A549, calcein-AM fluorescence, 48 h, basal, profiling panel (AID 1162). Note: test concentration not given here. Particulars: higher = more signal.
Test [12] can be described thus: compound effects on differentiated 3T3-L1 adipocyte viability – cell-based, 3T3-L1 adipocytes, calcein-AM fluorescence, 48 h, basal, profiling panel (AID 1163). Note: test concentration not given here. The conditions noted are these: 3T3-L1 adipocytes viability, higher = more signal.
Test [13] is described as follows: compound effects on hepatocellular carcinoma cell viability – HepG2, calcein-AM fluorescence, 48 h, basal, profiling panel (AID 1164). Note: test concentration not given here. Particulars: higher = more signal.
A short description of test [14]: compound effects on multiple myeloma cell viability – MM1S, calcein-AM fluorescence, 48 h, basal, profiling panel (AID 1165).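 Note: viability of MM1S multiple myeloma cells under basal unstimulated conditions; test concentration not given here.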 Particulars: higher = more signal.
Test [15] can be described thus: calcein-AM signal in unstimulated myeloma cells – cell-based, calcein-AM fluorescence, 48 h, PK04 Diversity Set, profiling panel (AID 1166).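 Note: cells grown under basal conditions without added stimulus; test concentration not given here.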 Particulars: RPMI8226 myeloma viability, higher = more signal.
Test [16] in a line: JC-1 mitochondrial signal, unstimulated HepG2 cells – cell-based, JC-1 fluorescence, 24 h, 100 nL compound, profiling panel (AID 1167). Note: test concentration not given here. The conditions noted are these: HepG2 mitochondrial potential, higher = more signal.
Test [17] is described as follows: JC-1 mitochondrial signal, unstimulated adipocytes – cell-based, JC-1 fluorescence, 3T3-L1 adipocytes, 24 h, 100 nL compound, profiling panel (AID 1168). Note: test concentration not given here. Particulars: JC-1 mitochondrial fluorescence, higher = more signal, called active from +8 up or from −8 down.
A short description of test [18]: JC-1 mitochondrial signal, unstimulated myeloma cells – cell-based, JC-1 fluorescence, RPMI8226, 24 h, 100 nL compound, profiling panel (AID 1169). Note: test concentration not given here. The conditions noted are these: JC-1 mitochondrial potential fluorescence, higher = more signal.
Test [19] can be described thus: JC-1 mitochondrial signal, unstimulated MM1S myeloma – cell-based, JC-1 fluorescence, 24 h, 100 nL compound, profiling panel (AID 1170). Note: test concentration not given here. Particulars: MM1S mitochondrial potential, higher = more signal.
The nature of test [20]: resazurin metabolic signal in A549 cells – cell-based, resazurin fluorescence, 24 h, PK04 Diversity Set, profiling panel (AID 1171). Note: test concentration not given here. The conditions noted are these: A549 viability, higher = more signal, called active from +8 up or from −8 down. (In general: The colour change of resazurin is a common sign of viable cells or microbes.)

NADPH oxidase 4 (Homo sapiens), sequence (Q9NPH5 whole entry, looked up): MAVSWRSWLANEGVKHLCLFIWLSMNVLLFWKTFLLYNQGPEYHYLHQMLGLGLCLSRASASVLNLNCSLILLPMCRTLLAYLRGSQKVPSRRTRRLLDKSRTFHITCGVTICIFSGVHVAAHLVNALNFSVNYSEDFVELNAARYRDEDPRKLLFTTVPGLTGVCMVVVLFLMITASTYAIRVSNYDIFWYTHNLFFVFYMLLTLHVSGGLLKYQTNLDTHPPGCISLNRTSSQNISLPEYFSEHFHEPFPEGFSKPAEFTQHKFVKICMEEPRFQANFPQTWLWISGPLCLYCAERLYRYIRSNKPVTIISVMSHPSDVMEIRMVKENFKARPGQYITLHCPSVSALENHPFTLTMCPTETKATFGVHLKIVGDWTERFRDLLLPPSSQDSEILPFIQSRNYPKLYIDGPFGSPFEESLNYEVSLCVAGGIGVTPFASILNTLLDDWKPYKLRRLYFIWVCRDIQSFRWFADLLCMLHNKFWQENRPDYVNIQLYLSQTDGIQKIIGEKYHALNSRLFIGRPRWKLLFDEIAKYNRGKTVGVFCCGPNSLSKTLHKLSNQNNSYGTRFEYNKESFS

Consider `C=C(CCCC)/C(=C/C[C@@H](OC(C)=O)c1ccc(OCCO)cc1)c1cnc2ccccc2c1`, for which the z-score in test [1] was 1.04 (inactive); in test [3] it was 24 (active); in test [4], 6.92 (inactive); in test [5], 2.09 (inactive); in [6] it was 1.34 (inactive); in test [7] it was 0.684. For the same compound, the z-score is -1.98 (inactive) in [8]; -0.0832 (inactive) in test [9]; -2.21 in [10]; 2.57 in test [11]; 0.197 in [12]; 1.12 in test [13]. Also, the z-score in test [14] is -1.27; in test [15] it was -0.0971; in [16], 1.65; in test [17] it was -0.38 (inactive); in test [18], -0.364; in test [19], -1.16. Further, in test [20], the z-score was 0.775 (inactive). Moreover, the composite z-score in test [2] turned out to be 0.0038.
For `O=C1[C@@]23C=C(Br)[C@H](C[C@@H]2CCOC3)[C@@]12CO2`, the z-score in test [1] is -0.0625 (inactive); in test [3], -0.306 (inactive); in test [4] it was -0.261 (inactive); in test [5], -0.0502 (inactive); in [6], 0.0369 (inactive); in [7], -0.31. The z-score in [8] is -0.172 (inactive); in [9], 0.723 (inactive); in [10], -0.34; in [11], 0.845; in test [12] it was -0.711; in test [13], -0.0809. Besides, the z-score in test [14] was -1.89; in test [15], -0.491; in test [16], -1.08; in [17] it was -0.0633 (inactive); in [18], -0.849; in test [19], -0.688. In addition, the z-score in test [20] is -0.309 (inactive). This compound returned a composite z-score in test [2] of -0.216.
With `O=C1c2ccccc2[C@](Cc2ccccc2I)(C(=O)NCCN2CCOCC2)[C@H](c2ccc(CO)cc2)N1C1CCCCC1`, the z-score in [1] was 0.0237 (inactive); in test [3], 3.66 (inactive); in test [4], 0.814 (inactive); in [5], 0.664 (inactive); in [6], 0.5 (inactive); in test [7], -0.164. Besides, the z-score in [8] was 0.155 (inactive); in [9], 0.784 (inactive); in test [10], 0.958; in [11], 0.668; in [12] it was 0.195; in test [13], 1.52. For the same compound, the z-score in [14] was -0.196; in [15] it was -1.22; in test [16], 1.36; in test [17], -1.01 (inactive); in test [18] it was -0.385; in test [19] it was -0.96. In addition, the z-score in [20] is -0.112 (inactive). In test [2], the composite z-score came out at 0.373.
For the compound `O=C1NC(=O)C2C1C=CC(C(O)c1cc(C(F)(F)F)cc(C(F)(F)F)c1)N2Nc1ccccn1` (stereo not given), the z-score was -1.87 (inactive) in test [1]; 0.499 (inactive) in test [3]; 0.701 (inactive) in test [4]; -0.0477 (inactive) in test [5]; 0.827 (inactive) in test [6]; -0.822 in test [7]. Further, the z-score in test [8] was -1.17 (inactive); in [9], -1.72 (inactive); in [10] it was -2.4; in [11], -1.02; in [12], -0.485; in test [13], -0.165. Further, the z-score in test [14] is 0.34; in test [15] it was -0.559; in test [16], -0.326; in test [17], -0.169 (inactive); in test [18] it was 0.372; in test [19], -0.204. Moreover, in test [20], the z-score is -0.568 (inactive). The compound further yielded a composite z-score in test [2] of 0.127.
Consider `Cc1ccc(S[C@]2(C(=O)NCCCN(C)C)CC(=O)N(Cc3cc(C(F)(F)F)cc(C(F)(F)F)c3)[C@@H]2c2ccc(CO)cc2I)cc1`, for which the z-score in [1] was 0.272 (inactive); in [3], 3.48 (inactive); in test [4] it was 1.12 (inactive); in test [5], -1.36 (inactive); in [6], 0.303 (inactive); in test [7], -0.232. In addition, the z-score is 1.28 (inactive) in test [8]; -1.25 (inactive) in [9]; 2.43 in test [10]; 0.0371 in test [11]; -0.787 in test [12]; 0.241 in test [13]. Further, the z-score in test [14] is -2.19; in test [15], -2; in test [16] it was -0.547; in test [17], 0.669 (inactive); in [18], -0.442; in test [19], -2.03. Moreover, the z-score in test [20] is -0.335 (inactive). For the same compound, in test [2], the composite z-score was found to be 1.37.
In the case of `CC(=O)NCCCC[C@@H]1NC(=O)[C@@H]2C[C@H](C(=O)NCCCCCNC(=O)CS)[C@H](c3cccc(OCCO)c3)N2C1=O`, the z-score was 1.52 (inactive) in [1]; 1.33 (inactive) in test [3]; -0.202 (inactive) in test [4]; 0.344 (inactive) in test [5]; -1.85 (inactive) in test [6]; 0.697 in test [7]. In addition, the z-score in test [8] is -1.05 (inactive); in [9] it was 0.489 (inactive); in [10], 0.0642; in test [11] it was 0.189; in test [12], 0.767; in test [13] it was -0.884. Besides, the z-score in test [14] is 0.28; in test [15], 0.403; in test [16], -1.12; in [17], -0.843 (inactive); in test [18] it was 0.436; in test [19], -0.892. In addition, the z-score in [20] is 0.131 (inactive). This compound gave a composite z-score in test [2] of 0.0536.
As for `C=C(CC1([C@@H](NP(=O)(c2ccccc2)c2ccccc2)[C@H]2C[C@@H]2CCCC)CC1)c1ccccc1`, the z-score in [1] was -1.67 (inactive); in test [3], 0.579 (inactive); in [4], 0.495 (inactive); in test [5], 2.62 (inactive); in test [6] it was 0.935 (inactive); in [7], 0.534. Besides, the z-score is -0.538 (inactive) in test [8]; -0.988 (inactive) in test [9]; -2.95 in [10]; -0.665 in [11]; -0.523 in test [12]; -0.721 in test [13]. Further, the z-score in test [14] is -2.74; in test [15] it was -3.25; in test [16], -2.48; in [17], -0.841 (inactive); in [18] it was -0.968; in [19] it was -1.92. The z-score in test [20] was 4.95 (inactive). Also, the composite z-score in [2] came to 0.568.
As for `CC(C)C(CO)N1C(=O)[C@@H]2C3C(=O)OCCC/C=C\[C@H]3OC23C=CCN(CCN2CCOCC2)C(=O)[C@@H]13` (stereo not given in full), the z-score was -0.385 (inactive) in [1]; 0.81 (inactive) in [3]; 0.179 (inactive) in test [4]; 0.148 (inactive) in [5]; 0.16 (inactive) in test [6]; -0.158 in [7]. Further, the z-score in test [8] is 1 (inactive); in test [9], 0.401 (inactive); in [10], 1.4; in test [11], 1.12; in test [12], -0.453; in [13], -0.66. Moreover, the z-score was 0.171 in [14]; -0.378 in test [15]; -0.936 in test [16]; -0.173 (inactive) in [17]; -0.759 in [18]; -0.359 in test [19]. In [20], the z-score was -0.702 (inactive). In test [2], the composite z-score is -0.07.
Turning to `CC(C)=CCN[C@H](CO)c1ccccc1`, the z-score in test [1] is -0.209 (inactive); in test [3] it was 0.128 (inactive); in test [4], -0.916 (inactive); in test [5], 0.198 (inactive); in [6], -2.39 (inactive); in [7], 0.983. Moreover, the z-score in test [8] is -0.763 (inactive); in test [9], -0.688 (inactive); in test [10], -1.61; in test [11], -0.11; in test [12], 1.93; in test [13] it was -0.0885. Also, the z-score is -1.22 in test [14]; -1.9 in test [15]; -0.416 in test [16]; 0.476 (inactive) in test [17]; -0.0908 in test [18]; 0.559 in [19]. Further, the z-score in test [20] is -0.278 (inactive). The compound also showed a composite z-score in test [2] of -0.114.
